Source: PubChem (several laboratories)
In the library only some 1.3% were active in any assay of this set; here they are far more common.
PKA-R2B activ: activators of human PKA-R2B complex; P22694+P31323; PKA-R2B holoenzyme dissociation, Cy5-IP20 fluorescence polarization; R2B truncated from residue 108, S112A mutant; 0% DMSO only, 100% 113 µM cGMP; activation, % at 11.4 µM; hit rate 0.079% among 340,000; AID 504700;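 active = activation above a cutoff set at the mean over all compounds plus 3 SD, cut at about 18% in these data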;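 also: higher means more holoenzyme dissociation and a rise in polarization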
Neddyl block: cullin neddylation inhibition; TR-FRET cullin neddylation, biochemical; inhibition, % at 25 µM; hit rate 0.58% among 360,000; P61081+Q13564; in the data active = inhibition above about 36%
Rpn11 inh: blocks the human proteasome subunit Rpn11. O00487. human 26S proteasome, Ub4-pepOG fluorescence polarization; 20S core pre-blocked with epoxomicin. calls only at 20 µM. hit rate 0.59% among 360,000;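 active = inhibition at 20 µM, scaled to each plate's controls, above about 33%, limit read from the data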
Target sequence (O00487 whole entry, looked up): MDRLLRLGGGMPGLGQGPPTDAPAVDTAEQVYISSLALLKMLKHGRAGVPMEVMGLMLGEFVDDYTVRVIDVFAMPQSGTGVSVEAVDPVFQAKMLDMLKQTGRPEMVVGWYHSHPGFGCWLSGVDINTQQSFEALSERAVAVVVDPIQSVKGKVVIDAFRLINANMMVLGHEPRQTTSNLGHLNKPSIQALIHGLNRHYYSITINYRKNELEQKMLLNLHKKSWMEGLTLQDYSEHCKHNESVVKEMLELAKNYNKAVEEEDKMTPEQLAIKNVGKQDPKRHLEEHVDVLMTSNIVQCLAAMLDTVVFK
PKA-R1A activ: activates the PKA-R1A holoenzyme complex; P00514+P68181; PKA-R1A dissociation, Cy5-IP20 fluorescence polarization; scaled: DMSO 0%, 113 µM cGMP 100%; activation, % at 11.4 µM; hit rate 0.083% among 340,000; AID 504707;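 active = percent activation above the mean of all tested compounds plus 3 SD, cut at about 19% in these data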;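 also: higher means more PKAc released from R1A so a rise in polarization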
Neddyl inh conf: cullin neddylation inhibition, confirmation; shares compounds with Neddyl block; TR-FRET cullin neddylation biochemical assay; calls only at 25 µM; hit rate 13% among 1,800; in the data active = inhibition above about 40%;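 also: neddylation substrate is the cullin 1 ring ligase complex with SKP2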
* = called active by the depositor.

Screening COc1cccc(Nc2nc3ccccc3n3nnnc23)c1 returned PKA-R2B activ 5.8, Neddyl block 44.4*, Rpn11 inh inactive and PKA-R1A activ 0.3.
`COc1ccc(/C=c2\s/c(=C(/C#N)C(=O)NCc3ccco3)n(-c3ccccc3)c2=O)cc1` gave PKA-R2B activ 6.8, Neddyl block 47.2*, Rpn11 inh inactive, PKA-R1A activ 4.5 and Neddyl inh conf inactive.
`O=C1CCCC2=C1C(c1cccs1)n1nc(SCc3ccccc3F)nc1N2` (stereo not drawn) gave PKA-R2B activ 3.2, Rpn11 inh inactive and PKA-R1A activ -11.4.
For Cc1cc(=O)oc2c(C)c(OC3CCCCC3=O)ccc12 (stereo not drawn) the results were PKA-R2B activ 0.1, Neddyl block 43.6*, Rpn11 inh inactive, PKA-R1A activ 8.0 and Neddyl inh conf active.
Screening CN(C)c1ccc(N=Nc2ccc(S(N)(=O)=O)cc2)cc1 returned PKA-R2B activ 1.0, Neddyl block -40.3, Rpn11 inh inactive and PKA-R1A activ 8.8.
`CCc1cc(=O)oc2cc(OCc3nn[nH]n3)ccc12` gave PKA-R2B activ 7.3, Neddyl block 40.5*, Rpn11 inh inactive, PKA-R1A activ -4.2 and Neddyl inh conf inactive.
For O=Cc1ccc2c(c1)OCCOCCOCCOCCO2 the results were PKA-R2B activ 0.5, Neddyl block -2.4, Rpn11 inh inactive and PKA-R1A activ -0.9.
Screening O=C(Oc1cc(Cl)ccc1Cl)C1=CC=CN2CCS(=O)(=O)N=C12 returned PKA-R2B activ -10.7, Neddyl block 37.6, Rpn11 inh inactive and PKA-R1A activ -10.1.
For COc1cccc(OC)c1OCCCN1CCC(Cc2ccccc2)CC1 the results were PKA-R2B activ 5.3, Neddyl block 6.7, Rpn11 inh inactive and PKA-R1A activ 12.9.
COCCOC(=O)c1cc(C(=O)c2cc(F)ccc2O)coc1=N was read as PKA-R2B activ 7.1, Neddyl block 46.6*, Rpn11 inh inactive, PKA-R1A activ 5.6 and Neddyl inh conf inactive.
`COc1ccc(/C=C(\C#N)C(=O)Nc2cccnc2)cc1` gave PKA-R2B activ 7.5, Neddyl block -21.1, Rpn11 inh inactive and PKA-R1A activ 8.1.
For CSc1nc(N)c2c3c(sc2n1)CN(C)CC3 the results were PKA-R2B activ -2.3, Neddyl block 41.2*, Rpn11 inh inactive, PKA-R1A activ 1.8 and Neddyl inh conf inactive.
Screening CCOC(=O)C1=C(C)N=c2s/c(=C/c3ccccc3)c(=O)n2C1c1ccc(OC)c(OC)c1 (stereo not drawn) returned PKA-R2B activ 4.7, Neddyl block -1.8, Rpn11 inh inactive and PKA-R1A activ -1.9.
Screening COc1cccc(C2NC(=O)c3ccccc3O2)c1OC (stereo not drawn) returned PKA-R2B activ 9.0, Neddyl block 18.3, Rpn11 inh inactive and PKA-R1A activ 2.4.
`CC(C)(C)NC(=O)CN(C(=O)c1snc(C(=O)NC2CCCCC2)c1N)c1ccccc1F` gave PKA-R2B activ -0.5, Neddyl block 39.0*, Rpn11 inh inactive, PKA-R1A activ 5.3 and Neddyl inh conf inactive.
For CCCC(C(=O)Nc1ccc2c(C)cc(=O)oc2c1)c1ccccc1 (stereo not drawn) the results were PKA-R2B activ -6.8, Neddyl block 41.7*, Rpn11 inh inactive, PKA-R1A activ 6.1 and Neddyl inh conf inactive.
`O=CNc1cc(-c2ccc(C(=O)NC3CC3)cc2)cn2c(-c3ccccc3)cnc12` gave Neddyl block 8.6 and Rpn11 inh inactive.
Screening CCOC(=O)C1=C(C)NC(C)=C(C(=O)OCC)C1C(=O)OCC(=O)NCCc1ccc(S(N)(=O)=O)cc1 returned PKA-R2B activ 4.3, Neddyl block 42.2*, Rpn11 inh inactive, PKA-R1A activ 6.5 and Neddyl inh conf inactive.
CC(=O)c1c(C)[nH]c(C(=O)COc2ccc3ccc(=O)oc3c2)c1C was read as PKA-R2B activ -7.6, Neddyl block 46.7*, Rpn11 inh inactive, PKA-R1A activ -17.6 and Neddyl inh conf inactive.
For COC(=O)c1c(NC(=O)/C=C/C(=O)O)sc(Cc2ccccc2)c1C the results were PKA-R2B activ -4.7, Neddyl block -4.9, Rpn11 inh inactive and PKA-R1A activ -2.2.
`Cc1ccc2nc(C)cc(C(=O)OCC(=O)Nc3cccnc3Cl)c2c1` gave PKA-R2B activ -0.4, Neddyl block 44.1*, Rpn11 inh inactive, PKA-R1A activ -8.1 and Neddyl inh conf inactive.
Screening CCN(CC)c1cc(C)c2cc(NC(=O)CNC(C)=O)ccc2n1 returned PKA-R2B activ -0.2, Neddyl block 42.8*, Rpn11 inh inactive, PKA-R1A activ -18.2 and Neddyl inh conf active.
`COc1ccc(NC(=O)c2c[nH]c(=O)n(-c3ccc(C)c(C)c3)c2=O)c(OC)c1` gave PKA-R2B activ 0.7, Neddyl block 63.6*, Rpn11 inh inactive, PKA-R1A activ -0.9 and Neddyl inh conf inactive.
Screening CCc1c(O)nc(SCC(=O)Nc2ccc(Br)cc2)n(-c2ccc(C)cc2)c1=O returned PKA-R2B activ -7.5, Neddyl block -2.7, Rpn11 inh inactive and PKA-R1A activ -0.4.
Screening O=C(N/N=C/c1cn(-c2ccccc2)nc1-c1ccccc1)c1ccco1 returned PKA-R2B activ -1.8, Neddyl block 41.4*, Rpn11 inh inactive, PKA-R1A activ -5.5 and Neddyl inh conf inactive.
COc1cc(F)c(S(=O)(=O)N2CCOc3ccccc32)cc1OC was read as PKA-R2B activ -5.7, Neddyl block -4.1, Rpn11 inh inactive and PKA-R1A activ -7.9.
`COc1cccc(CC(=O)OCC(=O)NC(Cc2ccccc2)C(C)=O)c1` (stereo not drawn) gave PKA-R2B activ -2.8, Neddyl block 13.7, Rpn11 inh inactive and PKA-R1A activ 0.1.
C/C(=N\NC(=O)c1c(Cl)cnn1C)c1ccc(NC(=O)c2ccc(Br)o2)cc1 was read as PKA-R2B activ 8.2, Neddyl block 40.9*, Rpn11 inh inactive, PKA-R1A activ -7.3 and Neddyl inh conf inactive.
For COCCn1c(C)cc(/C=C(\C#N)C(=O)OCC(=O)Nc2ccc(S(N)(=O)=O)cc2)c1C the results were PKA-R2B activ 5.0, Neddyl block 40.0*, Rpn11 inh inactive, PKA-R1A activ -3.9 and Neddyl inh conf active.
`COc1cc(OC)cc(-c2oc3cccnc3c2C#CCCO)c1` gave PKA-R2B activ -3.4, Neddyl block 36.6*, Rpn11 inh inactive, PKA-R1A activ 13.6 and Neddyl inh conf active.
`CCc1cc(=O)oc2cc(OS(C)(=O)=O)ccc12` gave PKA-R2B activ -14.5, Neddyl block 41.9*, Rpn11 inh inactive and PKA-R1A activ 5.3.
Screening Cc1cc(C)cc(Nc2ccc(C(=O)O)cc2N)c1 returned PKA-R2B activ -3.9, Rpn11 inh inactive and PKA-R1A activ -7.1.
For CC(=O)N1N=C2/C(=C/c3ccccc3)CCCC2C1c1ccccc1 (stereo not drawn) the results were PKA-R2B activ -4.4, Neddyl block 46.8*, Rpn11 inh inactive and PKA-R1A activ -14.2.
